# Only some compounds are listed: those with a hit (about 3% of all), similar ones and a draw of the others.
# HIF-2a block = HIF-2a reporter inhibitors, primary screen, luminescence, 786-0 RCC cells | 786-0 RCC cells HIF-2a reporter, luciferase luminescence, overnight | inhibition, % at 18.8 µM | AID 624352, 2012 | hit rate 0.72% among 360,000;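 active means inhibition of the luminescence signal of 40% or more relative to plate controls, in a single-dose primary screen at 18.75 µM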
# KKLEB cytotox = cytotoxicity in KKLEB CF airway cells, primary screen, cytotoxicity control for CF NF-kB inhibitor project, cell-based, uHTS, fluorescence assay plates; KKLEB CF airway cells viability, ATPlite luminescence, overnight; stronger effect = lower value; cells stimulated with P. aeruginosa culture filtrate; activity change (cytotoxicity), % at 5 µM; hit rate 0.36% among 360,000; AID 602141, 2011;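 active means corrected activity change at or below -50% at 5 µM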
# CF NFkB inh = inhibitors of PAF-induced NF-kB signaling, primary screen, cell-based, GFP fluorescence, uHTS | KKLEB NF-kB-GFP reporter, GFP fluorescence overnight | inhibition, % at 5 µM | hit rate 0.86% among 360,000;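 active means at least 50% inhibition at 5 µM, scaled per plate between neutral and stimulator controls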;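 further: PAF is a Pseudomonas aeruginosa culture filtrate used as stimulus; plate controls were PAF-stimulated DMSO wells for no effect and unstimulated DMSO wells for full effect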
# Peg3 promoter = Peg3 promoter-driven luciferase inhibitors, primary screen, cell-based, HeLa, luciferase luminescence. HeLa PEG-Prom luciferase reporter, overnight. inhibition, % at 20 µM. hit rate 1.7% among 360,000. AID 588405, 2011;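 active means inhibition of at least 50% at 20 µM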
# EBV LMP1 NFkB = EBV LMP1-driven NF-kappaB luciferase reporter inhibitors, primary screen, cell-based, luminescence, single point | hit rate 0.69% among 350,000 | inhibition, % at 12.5 µM | LMP1-induced NF-kappaB luciferase reporter cells; in the data active means inhibition above about 41%;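 further: 0% = neutral control wells and 100% = reference inhibitor control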
# MITF TRPM1 inh = inhibitors of MITF-dependent TRPM1 promoter reporter, primary screen, cell-based, SK-MEL-5, single point, luciferase | SK-MEL-5 TRPM1 promoter luciferase, 24 h | inhibition, % at 12.5 µM | hit rate 0.83% among 330,000 | AID 488899, 2010;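 active means mean inhibition across replicates of 60% or more, whatever share of single replicates reaches that level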
# Starred values were filed as active, the others as inactive; ? = inconclusive; · = no result given.
SMILES,HIF-2a block,KKLEB cytotox,CF NFkB inh,Peg3 promoter,EBV LMP1 NFkB,MITF TRPM1 inh
Clc1ccc(Cc2noc(CN3CCN(c4ccccc4)CC3)n2)c(Cl)c1,12,-2,-19,54*,-5,4
O=C(COc1ccccc1)NNc1nc2c(F)cc(F)cc2s1,7,-9,6,13,4,0
COCCn1c(SCC(=O)NCc2ccco2)nnc1-c1c[nH]c2ccccc12,8,17,-8,-4,73*,-3
N#C/C(=N\Nc1ccc(Cl)cc1)C(N)=S,-161,-39,61*,-31,30,-7
CCCCCCCCn1ccc(=N)cc1,10,7,2,9,15,10
Clc1ccc2c(N/N=C/c3cccc(Br)c3)ccnc2c1,-82,-17,-34,76*,-77,83*
COC(=O)[C@@]12C[C@@H](CC(=O)NCc3ccc(C)o3)C(=O)N(Cc3cccc4ccccc34)C1=CCC(C)(C)C2,1,·,·,·,·,·
CCOc1ccc(NC(=O)CCCc2cc(-c3ccc(OCC)cc3)on2)cc1,4,-15,-11,-11,18,22
N#Cc1ccc(-c2ccccc2)nc1SCC(=O)c1cccc(Cl)c1,-18,4,-2,1,-11,-11
COc1cc(C(=O)Nc2nnc(CC(C)(C)C)s2)c([N+](=O)[O-])cc1OC,16,9,5,-42,8,9
COc1ccc(/C=C2/SC(=S)N(CCCC(=O)Nc3ccc(O)cc3)C2=O)cc1OC,42*,-13,9,26,21,5
Cc1cc(N2CCN(Cc3nc(-c4ccc(Cl)cc4)oc3C)CC2)cc(C)n1,-11,-10,3,22,-7,10
CC(SC(C)C(=O)NN=Cc1cccc(Cl)c1)C(=O)NN=Cc1cccc(Cl)c1 (configuration not stated),6,11,-7,99*,2,6
COc1ccc(C(=O)Oc2c(CN3CCOCC3)cc(Cl)c3cccnc23)cc1,19,-2,10,28,4,8
CC1(C)CC(=O)C=C(c2ccccc2-c2ccc(S(C)(=O)=O)cc2)C1=O,5,-4,3,-22,-2,·
CCCOCc1ccc(O)c2ncccc12,1,-12,19,42,-1,69*
O=C(C#Cc1ccccc1)Nc1cccc(F)c1,-131,-57*,58*,-31,-50,32
NS(=O)(=O)c1ccc(N/N=C/c2cn(-c3ccccc3)nc2-c2cccs2)c([N+](=O)[O-])c1,0,-82*,88*,-1,-27,-6
Cc1nn(CC(=O)NCCCN2CCC(Cc3ccccc3)CC2)c(=O)c2cc(-c3ccccc3)nn12,-30,-11,20,100*,-22,?
COc1ccc(N2CCN(CC(=O)c3ccccc3)CC2)cc1,-6,15,5,-15,-4,-3
FC(F)Oc1ccc(NC(=S)NNc2ccnc3cc(Cl)ccc23)cc1,10,4,-16,29,9,69*
S=C(NN=Cc1ccccn1)N(Cc1ccccn1)Cc1ccccn1,-99,2,0,18,8,74*
COc1ccccc1-c1nnc(NC(=O)c2ccc3c(c2)OCO3)s1,-42,-56*,59*,30,-8,-4
Cc1c(C(=O)Nc2nc(-c3ccccn3)cs2)oc2ccccc12,-128,16,-16,-57,41*,-6
COc1ccccc1-c1ccc2c(c1)C(C)(Cc1cc(Cl)ccc1C(F)(F)F)C(=O)N2 (configuration not stated),-9,0,11,78*,·,·
SMILES,HIF-2a block,KKLEB cytotox,CF NFkB inh,Peg3 promoter,EBV LMP1 NFkB,MITF TRPM1 inh
CCc1nc2ccc(C(=O)NC3CCN(Cc4ccccc4)CC3)cn2c1N(C)Cc1cc2ccccc2s1,-4,-8,31,94*,·,·
COc1cccc(CNc2ncnc3cc(OC)c(OC)cc23)c1,22,1,8,21,6,1
COc1ccc(C/C(N)=N/OC(=O)c2ccc(Cl)cc2)cc1,-2,9,-14,3,-9,-8
CCOC(=O)[C@H]1[C@H]2COc3ccc(C)cc3[C@@H]2N2C(=O)CN(Cc3ccc(OC)cc3)C(=O)[C@@]12C,12,-7,8,11,45*,-3
CCc1nc2ccccc2c(C(=O)OCC(=O)Nc2cccc(S(=O)(=O)N3CCOCC3)c2)c1C,11,1,5,77*,30,37
CCCCNC(=O)C1(C)CCN1C(=O)c1cc(-c2cccs2)oc1C (configuration not stated),29,-19,26,33,·,·
O=P1(O)CC2=C(CC=CC2)C1,13,-3,-5,8,3,·
OC(COCC(F)(F)C(F)(F)C(F)(F)C(F)F)Cn1c2ccc(Cl)cc2c2cc(Cl)ccc21 (configuration not stated),-7,-17,46,63*,-41,2
COCOCCn1cc(CN2CCS(=O)(=O)N(Cc3ccc(-c4ccc(OC)cc4)cc3)C(C(C)C)C2=O)nn1 (configuration not stated),10,9,0,-7,-13,·
Cc1cc(C)n(-c2ccc3cccc(NS(C)(=O)=O)c3n2)n1,14,3,10,59*,-6,62*
CC[N+](C)(CC)CCOC(=O)C(O)(c1ccccc1)C1CCCCC1 (configuration not stated),29,6,54*,-10,11,-13
O=C(N/N=C\c1ccc([N+](=O)[O-])s1)c1cncc(Br)c1,-23,16,12,63*,13,78*
COc1cccc(CN(C)C(=O)COc2cccc3c2OC(C)(C)C3)c1OC,9,-4,-4,6,5,-2
O=C1CC(Sc2nnnn2C2CCCCC2)C(=O)N1c1ccccc1 (configuration not stated),15,-4,-6,85*,-4,1
CC(CC(=O)N(CCC1=CCCCC1)c1c(N)n(Cc2ccccc2)c(=O)[nH]c1=O)c1ccccc1 (configuration not stated),-6,5,-12,87*,4,?
CCCCOc1ccc(C(=O)NCC(=O)OCCCOC(=O)CNC(=O)c2ccc(OCCCC)cc2)cc1,-1,11,-9,9,-2,·
Cc1c(C(=O)OCC2CCCO2)[nH]c2c1C(=O)CC(c1ccco1)C2 (configuration not stated),-20,1,5,-4,6,20
CCCSc1nc2c(c(=O)[nH]c(=O)n2C)n1Cc1ccc(C)cc1,12,-5,-14,55*,-1,1
CSc1nc2cc3c(cc2n1C(=O)c1ccc(C)cc1)OCCO3,-115,-4,2,-70,44*,-5
COc1ccc(-c2nc(-c3ccc(NC(=O)c4ccncc4)cc3)no2)cc1OC,-7,6,-6,99*,27,·
O=C(OCc1ccccc1)N1CCN(C(c2ccnc3ccccc23)c2nnnn2-c2ccc3c(c2)OCCO3)CC1 (configuration not stated),-35,·,·,·,·,·
Cc1cc(C)cc(-n2c3ccc(NC(=O)Cc4cccc5ccccc45)cc3c(=O)n2C)c1,16,-22,45,-21,·,·
CCn1ncc(CN2CCC(C(=O)Nc3cccc(-c4cccc(F)c4)c3)CC2)c1C,9,-6,-7,41,4,3
CCCCNC(=O)C1(C)CCCCCN1Cc1cccc2c(OC)cc(C(=O)OCC)cc12 (configuration not stated),-1,-29,38,18,·,·
